These results are taken from PubChem BioAssay AID2685 (National Center for Advancing Translational Sciences (NCATS), 2010).

Out of some 320,000 compounds screened, about 2,100 (0.66%) were called active. Roughly 53% stayed inconclusive and do not appear here. Calls follow the shape of the dose curve; as a rule, active = well fitted inhibition curve with a large enough effect in the signal ratio, with a control signal flat (not every such curve was filed as active); inconclusive = small, poorly fitted or top-dose-only effect, or effect the other way, or a change in a side signal; inactive = flat fitted curve, though single readings scatter; the % refers to the signal ratio. Only a selection was taken, and actives are over-represented in it overall.
Potency is read from the fitted curve at half-maximal effect.

The assay in a line: qHTS Assay for Lipid Storage Modulators in Drosophila S3 Cells.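 As to cell number change: cells counted by Cell Tracker Red CMTPX staining in the red channel.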 As to lipid storage change, negative = inhibition: % is scaled to controls: 0 for no effect and ±100 for the full control effect. The following applies: BODIPY lipid droplet fluorescence, 18-24 h, cells fed with added oleic acid; cell number change: measured here: cell count max response; series mostly up to 46.1 µM; lipid storage change, negative = inhibition: at the top concentration. Summed up: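 Drosophila S3 cells loaded with oleic acid (400 uM, as added) and compounds at several concentrations; lipid droplets imaged by 488-nm laser-scanning cytometry, 500–530 nm intensity and object ratio to cell channel. Percent activity normalized to 20 uM Triacsin C.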
A general note: In qHTS, concentration-response curves come from the screen itself.
As for `O=C(Nc1cccc([N+](=O)[O-])c1)c1ccccc1`, the “lipid storage change, negative = inhibition” value is 6.01% (inactive) and the cell number change was -11.6%. Taken in the same sequence, the figures for `Cc1cccc(NC(=O)NNC(=O)c2ccc(C)c([N+](=O)[O-])c2)c1` were 10.7% (inactive) and 11.9%.

Regarding `C/C(=N\NC(=O)Cc1c(Cl)cccc1Cl)c1cccnc1`, the “lipid storage change, negative = inhibition” value was 24.2% (inactive). Take `Cc1cccc(NC(=S)NCC(c2cccnc2)N2CCOCC2)c1` (stereo unspecified): the “lipid storage change, negative = inhibition” value was 16.3% (inactive) and the cell number change is 16.1%. With `O=C(c1ccccn1)N1CCN(c2ccc(C(F)(F)F)cn2)CC1`, the compound was called inactive and the cell number change worked out at -1.5%. In the case of `CC(Sc1ccccc1)C(=O)N1CCN(S(=O)(=O)c2ccccc2)CC1` (stereo unspecified), the Potency is 0.0103 µM (active) and the cell number change is 22.7%. With `O=C(CN1C2CCCC1CC(NC(=O)c1ccco1)C2)Nc1ccccc1C(F)(F)F` (stereo unspecified), the “lipid storage change, negative = inhibition” value was 6.75% (inactive) and the cell number change was 1.61%. With `O=C1OC(C(=O)Nc2nccs2)Cc2ccccc21` (stereo unspecified), the compound was classed as inactive.

`N#C/C(=C\c1ccc(O)cc1)C(=O)NCc1ccccc1`: the “lipid storage change, negative = inhibition” value was 12.1% (inactive). As for `Cc1cccc(C(=O)N/N=C/c2ccncc2)c1`, the “lipid storage change, negative = inhibition” value was 3.87% (inactive) and the cell number change was -0.828%. `CCn1cc(SCC(=O)NCC2CCCO2)c2ccccc21` (stereo unspecified): the “lipid storage change, negative = inhibition” value is -5.87% (inactive) and the cell number change is -11.7%.

Regarding `Cc1ccc(NC(=O)c2sccc2C)cc1[N+](=O)[O-]`, the Potency is 8.2 µM (active) and the cell number change is 7.44%.

As for `CCC(C)NC(=O)C(=O)NCc1ccccn1` (stereo unspecified), the “lipid storage change, negative = inhibition” value was 1.01% (inactive) and the cell number change was determined as 4.8%. Taken in the same sequence, the figures for `CC(C)C1Oc2ccccc2N(CC(=O)N(Cc2ccncc2)Cc2ccco2)C1=O` (stereo unspecified) were 0.319% (inactive) and -0.805%. Consider `COc1ccc(C(=O)N2CCCC2)cc1S(=O)(=O)N1CCOCC1`, for which the Potency was 7.31 µM (active) and the cell number change is 9.79%.

Take `COc1ccc(CNC(=O)c2ccc(N3CCCC3=O)cc2)cc1`: the compound was called inactive and the cell number change was 23.1%. Turning to `COc1ccc(OC2C(=O)N(Cc3ccc(F)cc3)C2c2ccc(OC)c(OC)c2)cc1` (stereo unspecified), the result was inactive. `O=C(Nc1ccc(Cl)cc1N1CCOCC1)C1CC1`: the “lipid storage change, negative = inhibition” value was -18.3% (inactive) and the cell number change was -0.587%. On to `CCN(CC)c1ccc(C=C2C(=O)OC(c3ccccc3)OC2=O)cc1` (stereo unspecified), for which the “lipid storage change, negative = inhibition” value was 7.24% (inactive) and the cell number change came to 18.7%. Turning to `CN(CCOc1ccccc1Cl)Cc1ccccc1`, the Potency was 23.1 µM (active) and the cell number change was -8.5%. On to `Cn1c(=O)c2c(SCC(=O)N3CCOCC3)nc(-c3ccccc3Cl)nc2n(C)c1=O`, for which the compound was classed as inactive and the cell number change worked out at -19.8%. For `CCOc1ccc(-c2cc(N3C(=O)Nc4ccccc4N3O)on2)cc1`, the Potency is 23.1 µM (active) and the cell number change is 24.4%. With `CCc1c(C)nc(N2CCN(c3ccccc3F)CC2)[nH]c1=O`, the compound was called inactive and the cell number change was found to be 15.2%. As to `CC(=O)c1ccc(NC(=O)CSc2nnc(C3CC3)n2C)cc1`, the Potency was 1.84 µM (active) and the cell number change was 24.2%. On to `CCOC(=O)C1(CC2CC2)CCN(C(=O)c2ocnc2C)CC1`, for which the “lipid storage change, negative = inhibition” value was -7.18% (inactive) and the cell number change is -6.88%.
